Measured values reported in the supplement of paper PMC7595190.
Structures can show the parent of a compound that is named as a salt. A number with no mark means an inactive call.

System: MV4-11
Experiment: CellTox Green cytotoxicity fluorescence relative to DMSO vehicle (fold of vehicle RFU); higher = more cell death (loss of membrane integrity), active = 2 or more
Description: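 Paediatric AML cell lines (MV4-11, CMK, Kasumi-1; 4x10^4 cells/well, 96-well) treated with single compounds from the Selleckchem apoptosis library at 0.01, 0.1 and 1 µM. Cytotoxicity was read with CellTox Green (RFU, Ex 485/Em 520) at 24, 48 and 72 h and normalised to the 0.1% DMSO vehicle. Normalised RFU >= 2 was taken as a successful, cell-killing treatment.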

Row | Structure (SMILES) | CellTox Green cytotoxicity fluorescence (0.01 µM, 24 h) | CellTox Green cytotoxicity fluorescence (0.01 µM, 48 h) | CellTox Green cytotoxicity fluorescence (0.01 µM, 72 h) | CellTox Green cytotoxicity fluorescence (0.1 µM, 24 h) | CellTox Green cytotoxicity fluorescence (0.1 µM, 48 h) | CellTox Green cytotoxicity fluorescence (0.1 µM, 72 h) | CellTox Green cytotoxicity fluorescence (1 µM, 24 h) | CellTox Green cytotoxicity fluorescence (1 µM, 48 h) | CellTox Green cytotoxicity fluorescence (1 µM, 72 h)
1 | COc1c/c(=C2\C=c3ccccc3=N2)[nH]/c1=C\c1[nH]c(C)cc1C [Obatoclax Mesylate] | 0.935 | 0.93 | 0.916 | 0.96 | 0.997 | 1.02 | 1.21 | 1.78 | 2.14 (active)
2 | COc1nc(-c2ccc3c(c2)OCO3)n(-c2ccc(NC(=O)CSc3ccccc3)cc2)n1 [SecinH3] | 1.02 | 1.02 | 1.02 | 1.01 | 1.01 | 1 | 1 | 1.03 | 1.05
3 | CN[C@@H](C)C(=O)N[C@H](C(=O)N1CCC[C@H]1c1nc(C(=O)c2ccc(F)cc2)cs1)C1CCCCC1 | 0.99 | 0.973 | 0.977 | 0.975 | 0.99 | 1 | 0.969 | 1.02 | 1.03
4 | COc1nc(OCc2cccc(-c3ccccc3)c2C)ccc1CNCCNC(C)=O [PD-1/PD-L1 inhibitor 2] | 1.02 | 0.96 | 1 | 0.984 | 0.959 | 0.944 | 0.985 | 1 | 1.01
5 | CN1CCN(CCCNc2ncc(Cl)c(-c3cc4c(C(=O)NC5CC5)cccc4s3)n2)CC1 | 0.979 | 0.976 | 0.987 | 0.956 | 0.966 | 0.965 | 0.903 | 0.93 | 0.926
